Among the data in PubChem BioAssay (Tox21) are Potency and outcome values, retold here.

Experiment [1] is described as follows: qHTS assay to test for compound auto fluorescence at 535 nm (green) in HEK293 cells (AID 720680).
Experiment [2] can be described thus: qHTS assay to test for compound auto fluorescence at 460 nm (blue) in HEK293 cell free culture (AID 720681). Further: potency means the concentration at half of the fitted maximal effect. Put shortly: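 Blue fluorescence (Ex 405/Em 460 nm, triamterene-equivalent) was read immediately after pin transfer of compound or DMSO into medium (DMEM, 10% FBS) without cells.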
Experiment [3] can be described thus: qHTS assay to test for compound auto fluorescence at 535 nm (green) in HEK293 cell free culture (AID 720682). Put shortly: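 Cell-free medium (DMEM, 10% FBS) receives compound or DMSO by pintool. Plate read directly at Ex 485/Em 535 nm. Signal converted to fluorescein equivalency.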
The nature of experiment [4]: qHTS assay to test for compound auto fluorescence at 590 nm (red) in HEK293 cell free culture (AID 720683). Put shortly: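 Red-channel autofluorescence of compounds in culture medium (DMEM, 10% FBS), no cells, measured at 540/590 nm. Rose Bengal sodium is the reference fluorophore for equivalence.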
For orientation: qHTS replaces the single test concentration by a dilution series.

The nature of experiment [5]: qHTS assay to test for compound auto fluorescence at 590 nm (red) in HepG2 cell free culture (AID 720684). Put shortly:
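Cell-free; medium MEM + 10% FBS; compound or DMSO added by pintool; read Ex 540/Em 590 nm; Rose Bengal sodium as red reference fluorophore.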

The nature of experiment [6]: qHTS assay to test for compound auto fluorescence at 460 nm (blue) in HepG2 cell free culture (AID 720685). Further: potency means the concentration at half of the fitted maximal effect. Put shortly:
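Cell-free plates of MEM plus 10% FBS received 23 nL compound or DMSO vehicle; blue-channel (405/460 nm) intensity scored against triamterene as reference fluorophore.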

Experiment [7] in a line: qHTS assay to test for compound auto fluorescence at 535 nm (green) in HepG2 cell free culture (AID 720686).
Experiment [8] addresses Glucocorticoid receptor (Homo sapiens) (UniProt P04150). The experiment can be described thus: qHTS assay to identify small molecule agonists of the glucocorticoid receptor (GR) signaling pathway (AID 720691; active means well fitted activation curve with a large enough effect in the signal ratio in the repeat runs, not every such curve was filed as active; the % refers to the signal ratio). Put shortly:
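Compounds in DMSO, alongside positive controls, were added to GR-bla HeLa reporter cells and incubated 18 h at 37 C; GRE-driven beta-lactamase was detected by fluorescence after 2 h with FRET substrate at room temperature.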

Experiment [9] shares this target. The experiment can be described thus: qHTS assay to identify small molecule antagonists of the glucocorticoid receptor (GR) signaling pathway (AID 720692; active means well fitted inhibition curve with a large enough effect in the signal ratio in the repeat runs, not every such curve was filed as active; the % refers to the signal ratio). The essentials:
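In a 1536-well cell format, compounds were added 4 h after seeding GR-bla HeLa cells, together with dexamethasone at 5 nM final; reporter activity was measured by FRET-substrate fluorescence following 18 h at 37 C.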

Experiment [10] can be described thus: qHTS assay to identify small molecule antagonists of the glucocorticoid receptor (GR) signaling pathway - cell viability counter screen (AID 720693). Further: nearly all actives have a fitted effect of over 55% in size.
A short description of experiment [11]: qHTS assay for identifying genotoxic compounds that show differential cytotoxicity against isogenic chicken DT40 cell lines with known DNA damage response pathways - wild type cell line (AID 743012). Further: nearly all actives have a fitted effect of over 60% in size. Further: potency means the concentration at half of the fitted maximal effect. Put shortly: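 Viability of DNA repair-proficient chicken DT40 cells was assessed by CellTiter-Glo luminescence following 40 h compound exposure at 37 C/5% CO2.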

Experiment [12] in a line: qHTS assay for identifying genotoxic compounds that show differential cytotoxicity against isogenic chicken DT40 cell lines with known DNA damage response pathways - Rev3 mutant cell line (AID 743014). Further: nearly all actives have a fitted effect of over 55% in size. Further: potency means the concentration at half of the fitted maximal effect.
Experiment [13] in a line: qHTS assay for identifying genotoxic compounds that show differential cytotoxicity against isogenic chicken DT40 cell lines with known DNA damage response pathways - Rad54/Ku70 mutant cell line (AID 743015). Further: nearly all actives have a fitted effect of over 60% in size. Further: potency means the concentration at half of the fitted maximal effect.
Experiment [14] can be described thus: qHTS assay to identify small molecule antagonists of the androgen receptor (AR) signaling pathway - cell viability counter screen (AID 743033; further: nearly all actives have a fitted effect of over 45% in size; further: potency means the concentration at half of the fitted maximal effect).
The nature of experiment [15]: qHTS assay to identify small molecule antagonists of the androgen receptor (AR) signaling pathway using the MDA cell line - cell viability counter screen (AID 743041; further: nearly all actives have a fitted effect of over 45% in size). The essentials:
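Viability read by CellTiter-Fluor fluorescence in the same wells as the antagonist screen, added after 15.5 h of a 16 h, 37C exposure. Human breast carcinoma MDA-kb2 AR-luc cells, compounds co-dosed with agonist R1881.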

A short description of experiment [16]: qHTS assay to identify small molecule antagonists of the thyroid receptor (TR) signaling pathway - cell viability counter screen (AID 743064). Further: nearly all actives have a fitted effect of over 50% in size. Further: potency means the concentration at half of the fitted maximal effect. Put shortly:
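GH3.TRE-Luc cells, 4 h pre-plating; cpd + T3 1 nM final; 37 °C 23.5 h; CellTiter-Fluor 30 min; fluorescence read.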

For experiment [17], the target named is Androgen receptor (Homo sapiens) (UniProt P10275). The experiment is described as follows: qHTS assay to identify small molecule antagonists of the androgen receptor (AR) signaling pathway (AID 743035; active means well fitted inhibition curve with a large enough effect in the signal ratio in the repeat runs, not every such curve was filed as active; the % refers to the signal ratio). Put shortly:
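Reporter HEK293 cells were exposed to compounds and R1881 overnight (16 h, 37C); beta-lactamase activity was then quantified by FRET fluorescence.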

For experiment [18] the target is unchanged. The experiment can be described thus: qHTS assay to identify small molecule agonists of the androgen receptor (AR) signaling pathway (AID 743036; active means well fitted activation curve with a large enough effect in the signal ratio in the repeat runs, with a control signal flat, not every such curve was filed as active; the % refers to the signal ratio). Put shortly: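 AR-bla HEK293 cells, 2,000/well; 4 h preincubation 37C/5% CO2; compound (DMSO) 16 h at 37C; LiveBLAzer B/G FRET substrate 2 h RT; fluorescence intensity read-out.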
For experiment [19] the target is unchanged. The experiment can be described thus: qHTS assay to identify small molecule antagonists of the androgen receptor (AR) signaling pathway using the MDA cell line (AID 743042; further: nearly all actives have a fitted effect of over 55% in size). The essentials:
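Antagonist mode: compounds plus R1881 agonist added to MDA-kb2 AR-luc cells, incubated 16 h at 37C. Luciferase reporter luminescence quantified, with multiplexed CellTiter-Fluor readout for cell viability.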

The nature of experiment [20]: qHTS assay to test for compound auto fluorescence at 460 nm (blue) in HepG2 cells (AID 720687). Further: potency means the concentration at half of the fitted maximal effect. Put shortly:
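Blue-channel autofluorescence (Ex/Em 405/460 nm, triamterene-equivalent) was measured after 1 hr compound exposure at 37 C, 5% CO2. Cells were HepG2, plated overnight at 37 C in MEM plus 10% FBS.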

Values joined by “and” are separate entries in the source; they are usually repeats but may differ in a detail not shown here. Equal entries are not always repeated. Results filed as inconclusive are left out. A structure can be active in one record and inactive in another. Active and inactive are the calls of the source. Unless noted, the call rests on the fitted dose curve; in most records, active means well fitted curve in the direction sought with a large enough effect in the repeat runs; inconclusive means weak or mixed curves; inactive means no such curve, though single readings can be large; an effect the other way counts as inactive or inconclusive.
Tags describe the fitted curve by direction and shape or compound fluorescence and quenching.

Sequence of Glucocorticoid receptor (Homo sapiens) (P04150 whole entry, looked up): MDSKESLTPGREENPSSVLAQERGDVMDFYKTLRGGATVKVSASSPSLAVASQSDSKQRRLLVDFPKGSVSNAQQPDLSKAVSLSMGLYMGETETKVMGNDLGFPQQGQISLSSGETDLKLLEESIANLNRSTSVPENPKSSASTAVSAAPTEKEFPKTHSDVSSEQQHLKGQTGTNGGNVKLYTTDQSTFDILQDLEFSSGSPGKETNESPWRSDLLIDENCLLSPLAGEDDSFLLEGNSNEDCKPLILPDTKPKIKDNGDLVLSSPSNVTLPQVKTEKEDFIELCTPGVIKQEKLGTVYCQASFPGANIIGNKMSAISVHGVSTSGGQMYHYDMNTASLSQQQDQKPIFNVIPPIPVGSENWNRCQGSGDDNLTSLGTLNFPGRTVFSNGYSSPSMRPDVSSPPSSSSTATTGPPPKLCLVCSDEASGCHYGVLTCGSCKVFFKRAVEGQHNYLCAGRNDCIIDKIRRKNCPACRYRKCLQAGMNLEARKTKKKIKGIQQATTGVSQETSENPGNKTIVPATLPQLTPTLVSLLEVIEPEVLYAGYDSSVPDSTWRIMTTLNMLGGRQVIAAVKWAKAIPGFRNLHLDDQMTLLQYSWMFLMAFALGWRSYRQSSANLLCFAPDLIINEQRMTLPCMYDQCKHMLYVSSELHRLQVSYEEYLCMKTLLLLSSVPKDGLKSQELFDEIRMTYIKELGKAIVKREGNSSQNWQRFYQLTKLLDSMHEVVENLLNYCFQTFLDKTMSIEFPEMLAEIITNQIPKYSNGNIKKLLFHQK
Sequence of Androgen receptor (Homo sapiens) (P10275 whole entry, looked up): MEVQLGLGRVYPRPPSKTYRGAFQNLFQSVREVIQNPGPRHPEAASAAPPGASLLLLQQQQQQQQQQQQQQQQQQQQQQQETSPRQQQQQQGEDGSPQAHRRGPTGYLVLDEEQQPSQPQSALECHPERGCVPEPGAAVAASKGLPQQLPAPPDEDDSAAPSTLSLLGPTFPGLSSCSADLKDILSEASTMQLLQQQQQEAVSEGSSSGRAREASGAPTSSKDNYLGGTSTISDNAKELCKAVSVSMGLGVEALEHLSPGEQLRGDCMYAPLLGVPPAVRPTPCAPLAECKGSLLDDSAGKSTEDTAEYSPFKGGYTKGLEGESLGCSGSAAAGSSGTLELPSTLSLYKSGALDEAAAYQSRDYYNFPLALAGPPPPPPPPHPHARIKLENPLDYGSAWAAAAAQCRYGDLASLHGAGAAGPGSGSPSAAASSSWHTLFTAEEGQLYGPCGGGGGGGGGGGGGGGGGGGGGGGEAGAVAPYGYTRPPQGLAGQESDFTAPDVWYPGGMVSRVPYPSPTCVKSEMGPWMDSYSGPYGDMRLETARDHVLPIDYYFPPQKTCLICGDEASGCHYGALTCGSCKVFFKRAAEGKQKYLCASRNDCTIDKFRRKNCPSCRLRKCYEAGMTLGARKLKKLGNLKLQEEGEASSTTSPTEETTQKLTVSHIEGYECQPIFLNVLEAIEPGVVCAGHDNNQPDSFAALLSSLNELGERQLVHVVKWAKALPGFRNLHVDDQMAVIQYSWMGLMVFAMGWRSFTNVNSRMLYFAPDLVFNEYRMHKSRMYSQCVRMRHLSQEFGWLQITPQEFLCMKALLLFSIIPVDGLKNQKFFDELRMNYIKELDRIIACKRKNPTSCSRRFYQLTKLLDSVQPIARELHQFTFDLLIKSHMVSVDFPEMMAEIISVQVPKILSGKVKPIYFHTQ

As to `Nc1nc2ccccc2[nH]1`, the Potency result in [1], in experiment [2], in experiment [3], in experiment [6], in experiment [7] and in experiment [8] was “inactive” in each case. Besides, the Potency entry in experiment [9], in [10], in [11], in experiment [12], in experiment [13] and in experiment [14] was “inactive” each time. Also, the Potency entry in experiment [15] and in experiment [16] was “inactive” in each case. Moreover, the molecule was called inactive in [4] and in experiment [5].
Turning to `CCN(CC)C(=O)Nc1ccc(OCC(O)CNC(C)(C)C)c(C(C)=O)c1` (configuration not stated), the Potency result in experiment [1], in [2], in experiment [3], in experiment [6], in [7] and in [8] was “inactive” each time. Further, the Potency result in experiment [9], in experiment [10], in experiment [11], in experiment [12], in experiment [13] and in experiment [17] was “inactive” throughout. For the same molecule, the Potency result in experiment [18], in [15], in [19] and in experiment [16] was “inactive” each time. Moreover, the outcome in [4] and in experiment [5] was inactive.
`Nc1ccc2cc3ccccc3cc2c1`: the Potency result in experiment [1], in experiment [3], in experiment [7], in experiment [10], in experiment [11] and in [14] was “inactive” each time. Also, the Potency entry in experiment [15] is “inactive”. Further, the Potency in experiment [2] was 39.8 µM (active); in experiment [6] it was 39.8 µM [fluorescent] (active); in [20], 39.8 µM [fluorescent] (active). Further, the molecule was called inactive in [4] and in experiment [5].
On to `CNC1(C)C2CCC(C2)C1(C)C` (configuration not stated), for which the Potency result in experiment [1], in [2], in [3], in experiment [6], in [7] and in experiment [8] was “inactive” throughout. Moreover, the Potency result in experiment [9], in experiment [10], in experiment [11], in experiment [12], in [13] and in [14] was “inactive” each time. Besides, the Potency entry in [15] and in experiment [16] was “inactive” each time. The outcome in experiment [4] and in [5] was inactive.
As for `O=C(Oc1ccccc1)c1ccccc1O`, the Potency result in experiment [1], in [2], in experiment [3], in experiment [6], in experiment [20] and in experiment [8] was “inactive” throughout. The Potency entry in experiment [9], in [10], in [11], in [12], in experiment [14] and in experiment [16] was “inactive” in each case. In addition, the molecule was classed as inactive in experiment [4] and in experiment [5]. The Potency result in experiment [13] was “inactive and 61.1 µM (active)”.
Regarding `CCCCCCC(O)CCCCCCCCCCC(=O)O` (configuration not stated), the Potency result in experiment [1], in experiment [2], in [3], in experiment [6], in experiment [20] and in experiment [8] was “inactive” in each case. The Potency entry in [10], in experiment [11], in experiment [12], in experiment [14], in experiment [15] and in experiment [16] was “inactive” throughout. Besides, the molecule was classed as inactive in [4] and in experiment [5]. Further, in experiment [13], the Potency entry was “inactive and 48.6 µM (active)”.
Consider `COC(=O)[C@H]1[C@H]2C[C@@H]3c4[nH]c5cc(OC)ccc5c4CCN3C[C@H]2C[C@@H](OC(=O)c2cc(OC)c(OC)c(OC)c2)[C@@H]1OC`, for which the Potency entry in experiment [1], in experiment [2], in experiment [3], in experiment [6], in experiment [8] and in [10] was “inactive” in each case. Further, the outcome in [4] and in [5] was inactive. Moreover, the Potency is 13.3 µM (active) and 17.7 µM (active) in [11]; 18.8 µM (active) and 25 µM (active) in [12]; 18.8 µM (active) and 24.3 µM (active) and 22.3 µM (active) in experiment [13]; “inactive and 21.8 µM (active)” in [14]; 11.9 µM (active) and 24.3 µM (active) in experiment [16].
In the case of `O=C(Cl)c1cccc(C(=O)Cl)c1`, the Potency result in [1], in experiment [2], in [3], in [6], in experiment [20] and in [8] was “inactive” in each case. Besides, the Potency result in [9], in experiment [10], in experiment [11], in experiment [13], in [14] and in experiment [16] was “inactive” in each case. The molecule was classed as inactive in experiment [4] and in experiment [5].
For the molecule `CCCN[C@H]1CCc2nc(N)sc2C1`, the Potency entry in experiment [1], in [2], in experiment [3], in experiment [6], in experiment [20] and in experiment [10] was “inactive” throughout. Moreover, the Potency entry in experiment [11], in experiment [12], in experiment [13], in experiment [14], in experiment [15] and in [16] was “inactive” throughout. For the same molecule, the molecule was classed as inactive in experiment [4] and in [5].
`CCc1ccc(C(c2ccc(CC)cc2)C(Cl)Cl)cc1`: the Potency result in experiment [1], in experiment [2], in experiment [3], in experiment [6], in [20] and in experiment [8] was “inactive” each time. Moreover, the Potency result in experiment [10], in experiment [11], in experiment [12], in [13], in experiment [14] and in experiment [18] was “inactive” in each case. The Potency entry in experiment [15], in experiment [19] and in [16] was “inactive” throughout. Besides, the molecule was called inactive in [4] and in [5].
`Cc1cccc([N+](=O)[O-])c1C(=O)O`: the Potency result in [1], in experiment [2], in experiment [6], in experiment [7], in experiment [20] and in experiment [8] was “inactive” each time. Besides, the Potency result in experiment [9], in experiment [10], in experiment [11], in experiment [12], in experiment [13] and in experiment [14] was “inactive” throughout. Besides, the Potency result in experiment [15] and in experiment [16] was “inactive” in each case. For the same molecule, the result in experiment [4] and in [5] was inactive.
Take `CN1C(=O)c2ccc([N+](=O)[O-])cc2C1=O`: the Potency entry in experiment [1], in [2], in experiment [3], in [6], in experiment [20] and in experiment [10] was “inactive” throughout. Moreover, the Potency result in experiment [11], in experiment [12], in experiment [13], in experiment [14], in [17] and in [18] was “inactive” each time. The Potency result in [15], in experiment [19] and in experiment [16] was “inactive” throughout. The outcome in experiment [4] and in experiment [5] was inactive.
As for `CCN(CC)CCOc1ccc(/C(=C(\Cl)c2ccccc2)c2ccccc2)cc1`, the Potency result in experiment [1], in experiment [2], in [3], in experiment [6], in experiment [20] and in experiment [15] was “inactive” each time. The Potency result in [19] is “inactive”. Further, the molecule was called inactive in experiment [4] and in [5]. The Potency was 1.19 µM (active) and 140 nM (active) in experiment [11]; 422 nM (active) and 24.8 nM (active) in experiment [12]; 1.68 µM (active) and 44.2 nM (active) in experiment [13]; 15.8 µM (active) in experiment [14]; 7.5 µM (active) and 7.86 µM (active) in [16].
